ERa SRC1 inh: ERα–SRC-1 coactivator interaction inhibitors, primary screen, biochemical, TR-FRET, ERα LBD, estradiol-bound. Estrogen receptor (Homo sapiens), P03372. TR-FRET ER-alpha LBD / SRC-1 peptide. inhibition, % at 25.6 µM. hit rate 1.7% among 86,000; in the data active = inhibition above about 50%;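 note: 0% = receptor plus peptide control and 100% = peptide only without receptor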
Smad3 inh: Smad3/FoxH1 peptide binding inhibitors, primary screen, biochemical, TR-FRET; Mothers against decapentaplegic homolog 3 (Homo sapiens), P84022; TR-FRET Smad3/Dy647-FoxH1 peptide binding, europium anti-His; hit rate 0.29% among 88,000; AID 630, 2007; inhibition, % at 25 µM;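 active = compounds that reduce the energy-transfer binding signal between the protein and its labelled peptide by more than half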;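 note: 0% = Smad3 plus labelled peptide maximal FRET and 100% = peptide-only background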
ERb SRC1 inh: inhibitors of ERβ-SRC1 coactivator interaction, primary screen, biochemical, TR-FRET, ERβ LBD, SRC-1 peptide; TR-FRET ER-beta LBD / SRC1-Cy5 peptide binding; receptor agonist-loaded with 1 µM estradiol; hit rate 1.3% among 86,000; inhibition, % at 25.6 µM; Estrogen receptor beta (Homo sapiens), Q92731;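 active = compounds whose percent inhibition of the receptor-coactivator binding signal exceeds about 50% in the single-dose screen, limit read from the data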;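 note: 0% = receptor plus peptide wells without compound and 100% = peptide-only wells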
ERa coact pot: enhancers of ERα–SRC-1 coactivator binding, primary screen, biochemical, TR-FRET, ERα LBD, low estradiol. Estrogen receptor (Homo sapiens), P03372. TR-FRET ERalpha-LBD/SRC-Cy5 coactivator binding, 2 h; 100 = basal binding, no effect. coactivator binding (% of control), % at 25.6 µM. hit rate 1.3% among 86,000; in the data active = activity above about 200%;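 note: binding measured in presence of low estradiol as agonist stimulus; 0% = peptide alone without receptor and 100% = receptor with peptide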
The depositor's hits bear a star; [ ] = another dose, or the depositor's remark. This is a sample that favours compounds with a hit; in the whole collection about 3.7% have one here.

Screening Cn1cnnc1SCC(=O)Nc1ccc2nc(SCc3ccccc3F)sc2c1 returned ERa SRC1 inh 23, Smad3 inh -6, ERb SRC1 inh -5 and ERa coact pot 53.
Cc1cc(Br)c2c(c1)=C(c1sc(N3CCCCCC3)nc1O)C(=O)N=2 was read as ERa SRC1 inh 74*[fluorescence artefact?], Smad3 inh 8, ERb SRC1 inh 50 and ERa coact pot 179.
`Clc1ccc(-c2nn3c(-c4ccncc4)nnc3s2)c(Cl)c1` gave ERa SRC1 inh 11, Smad3 inh -8, ERb SRC1 inh 29 and ERa coact pot 330*.
Cn1c(N)c(C(=O)CSc2nc3ccccc3n2-c2ccccc2)c(=O)n(C)c1=O was read as ERa SRC1 inh 48, Smad3 inh 19, ERb SRC1 inh 38 and ERa coact pot 231*[fluorescence artefact?].
Screening O=C(Nc1ccc2oc(-c3ccccc3)nc2c1)c1ccc2c(c1)OCCO2 returned ERa SRC1 inh 37, Smad3 inh 8, ERb SRC1 inh 18 and ERa coact pot 148.
Cc1n[nH]c(C)c1CCc1nc2c3ccccc3nc(SCC(=O)Nc3ccccc3F)n2n1 was read as ERa SRC1 inh 73*[fluorescence artefact?], Smad3 inh 7, ERb SRC1 inh 59*[fluorescence artefact?] and ERa coact pot 181.
`Cc1ccc(S(=O)(=O)c2c(N)n(Cc3ccco3)c3nc4ccccc4nc23)cc1` gave ERa SRC1 inh 10, Smad3 inh -6, ERb SRC1 inh 16 and ERa coact pot 198.
Screening Cc1ccc(CCNC(=O)c2coc3nc4ccccc4nc23)cc1 returned ERa SRC1 inh -24, Smad3 inh 8, ERb SRC1 inh -6 and ERa coact pot 290*[fluorescence artefact?].
For CC(C)(C)NC(=O)Cn1nnc(-c2ccccc2NC(=O)c2ccco2)n1 the results were ERa SRC1 inh 12, Smad3 inh -1, ERb SRC1 inh -3 and ERa coact pot 124.
`CCOC(=O)CSc1nc2cc(C(=O)OC)ccc2c(=O)n1CCN1CCOCC1` gave ERa SRC1 inh 7, Smad3 inh 2, ERb SRC1 inh 4 and ERa coact pot 107.
For CCCNC(=O)COc1ccc(S(=O)(=O)Nc2ccc(C)cc2)cc1 the results were ERa SRC1 inh 7, Smad3 inh 5, ERb SRC1 inh -2 and ERa coact pot 97.
CSc1nnc(Cc2cc(=O)[nH]c(=O)[nH]2)n1-c1cc(C)ccc1C was read as ERa SRC1 inh 9, Smad3 inh -6, ERb SRC1 inh 1 and ERa coact pot 94.
CCOC(=O)Cn1c(=O)oc2cc(S(=O)(=O)N3CCN(c4ccccn4)CC3)ccc21 was read as ERa SRC1 inh 31, Smad3 inh -5, ERb SRC1 inh 33 and ERa coact pot 245*[fluorescence artefact?].
Screening O=c1/c(=C/c2ccco2)sc2nc(-c3ccccc3Br)nn12 returned ERa SRC1 inh 59*[fluorescence artefact?], Smad3 inh -10, ERb SRC1 inh 62*[fluorescence artefact?] and ERa coact pot 74.
Screening C=CCN1C(=NC(=O)CC)SC2CS(=O)(=O)CC21 (stereo unspecified) returned ERa SRC1 inh -8, Smad3 inh 2, ERb SRC1 inh -19 and ERa coact pot 109.
CS(=O)(=O)Nc1ccc(Nc2c3ccccc3nc3ccccc23)cc1 was read as Smad3 inh 58*.
`CCOc1cccc2cc(C(=O)Nc3cc(C)on3)c(=O)oc12` gave ERa SRC1 inh 33, Smad3 inh -55, ERb SRC1 inh 29 and ERa coact pot 468*[fluorescence artefact?].
O=C1NC(=S)SC1=C1CCCC1 was read as ERa SRC1 inh 46, Smad3 inh -2, ERb SRC1 inh 56* and ERa coact pot 39.
`Cc1ccc(C)c(NC(=O)Cn2nc(C)c3ccccc3c2=O)c1` gave ERa SRC1 inh 18, Smad3 inh 4, ERb SRC1 inh 3 and ERa coact pot 296*[fluorescence artefact?].
`CCc1cccc(NC(=O)Cn2c(=O)oc3cc(S(=O)(=O)N4CCOCC4)ccc32)c1` gave ERa SRC1 inh 8, Smad3 inh -18, ERb SRC1 inh 19 and ERa coact pot 106.
Cc1ccn2c(C(=O)c3ccc(Cl)cc3)cnc2c1 was read as ERa SRC1 inh 5, Smad3 inh -2, ERb SRC1 inh -1 and ERa coact pot 107.
Screening O=C(Nc1cccc(C(F)(F)F)c1)c1cc2ncc(Br)cn2n1 returned ERa SRC1 inh 45, Smad3 inh -26, ERb SRC1 inh 47 and ERa coact pot 124.
CC(C)OCCCN1CN(S(=O)(=O)c2cccc(Cl)c2)c2nc3ccccc3nc21 was read as ERa SRC1 inh 5, Smad3 inh 8, ERb SRC1 inh -8 and ERa coact pot 94.
`Cc1ccc(C(=O)Nc2ncnc3sc4c(c23)CCCCC4)cc1` gave ERa SRC1 inh 5, Smad3 inh -13, ERb SRC1 inh 27 and ERa coact pot 108.

Screening results: PubChem BioAssay, Emory University Molecular Libraries Screening Center
